Source: PubChem (Broad Institute)
This is a sample that favours compounds with a hit; in the whole collection about 3.1% have one here.
PAX8 inh HTS: lowers PAX8-driven luciferase in RMG-I cells; RMG-I TPO-luciferase reporter, SteadyGlo, 24 h; inhibition, % at 12.6 µM; actives 1.2% (n = 360,000);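 active means mean replicate inhibition at least 60% with every replicate also reaching 60%; inconclusive means only one of the two criteria is met; inactive means mean below 60% and not all replicates reaching 60%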;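 further: luciferase light reporting Pax8 driven TPO promoter activity; plate controls were median of neutral control wells for no effect and mitoxantrone controls for full effect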
HIV Env fusion: blocks HIV Env-driven cell-cell fusion; HeLa-JRFL Env/CEM21 cell fusion, luciferase; inhibition, % at 12.3 µM; actives 1.1% (n = 360,000); AID 651610;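 active means mean replicate inhibition score of at least 50 and every replicate individually at or above 50; inconclusive means only one of the two criteria met; inactive means mean below 50 and not all replicates reaching 50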;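 further: 0% = plate neutral controls and 100% = maraviroc near 300 nM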
miR122 inh: miR-122 inhibition in Huh7 cells | Huh7 miR-122 Renilla luciferase sensor, 48 h; neutral wells = 0, positive control = 100 | activation (reporter increase), % at 12.5 µM | actives 0.3% (n = 340,000);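 active means mean replicate activation score at least 90 and every replicate individually at or above 90; inconclusive means only one of the two criteria met; inactive means neither criterion met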;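 further: higher luciferase means less miR-122 activity so hits act as miR-122 inhibitors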
GSIS activator: GLuc luminescence reporter in INS-1E cells, primary screen for activators of glucose-dependent secretion of insulin. AID 743287. activation, % at 16.6 µM. actives 0.61% (n = 370,000). INS-1E GLuc reporter insulin secretion, 2-3 h;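 active means lowest replicate activation of at least 40%, so every replicate reaches that level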;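 further: 0% = median of neutral control wells and 100% = median of IBMX positive control wells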
C2C12 statin: protects C2C12 myotubes from simvastatin toxicity | rescue of ATP level, % at 7.49 µM | actives 0.78% (n = 330,000) | AID 602340 | ATP luminescence, 48 h; scaled: DMSO 0, geranylgeraniol control 100;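 active means mean ATP rescue above about 67%, or every replicate alone reaching that limit, limit read from the data, passing the limit was not always enough; inconclusive means no clear call, values can overlap the other calls; inactive means mean under the limit and some replicate under it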;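 further: myotubes were challenged with 10 µM simvastatin during compound exposure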
EWS-Fli block: blocks EWS/Fli oncoprotein-driven transcription; A673 NR0B1-luciferase reporter, viability-normalised; inhibition, % at 12.6 µM; actives 0.67% (n = 350,000); AID 651661;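 active means mean inhibition of at least 50% after viability correction, with every replicate also passing that limit; inconclusive means mean reaches 50% but only one of two replicates passes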;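 further: firefly luciferase signal divided by Alamar Blue viability fluorescence both relative to DMSO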
Starred values were filed as active, the others as inactive; ? = inconclusive; / = not tested or not shown; [ ] = another dose, or the depositor's remark.

SMILES	PAX8 inh HTS	HIV Env fusion	miR122 inh	GSIS activator	C2C12 statin	EWS-Fli block
C[C@H]1CN([C@@H](C)CO)C(=O)Cc2cc(NS(C)(=O)=O)ccc2O[C@H]1CN(C)C(=O)Nc1ccc2c(c1)OCO2	0	5[16.7 µM]	24[16.7 µM]	9	-47	-1
C[C@H](CO)N1C[C@H](C)[C@@H](CN(C)C)Oc2cc(C#Cc3ccncc3)ccc2S1(=O)=O	/	20[16.7 µM]	-3[16.7 µM]	4	9	1
COc1ccc(N2C(=O)c3ccccc3NC(=O)C2C(=O)NCCc2ccccc2F)cc1 (configuration not stated)	-4	58*	/	-24	/	-25
C[C@H](O)C#Cc1cnc2c(c1)C(=O)N([C@H](C)CO)C[C@H](C)[C@@H](CN(C)Cc1ccccn1)O2	/	9[16.7 µM]	4[16.7 µM]	12	3	8
Cc1cccc2c(C(=O)O)cc(-c3cccnc3)nc12	66*	-2	0	-5	8	2
Cc1noc(C)c1NC(=O)Nc1cccc2c1O[C@H](CN(C)Cc1ccc(-c3ccccc3)cc1)[C@@H](C)CN([C@@H](C)CO)C2=O	16	/	-8[16.7 µM]	-11	98*	2
CCC(=O)Nc1ccc2c(c1)C(=O)N(C)C[C@H](OC)[C@H](C)CN(C(=O)CC1CC1)[C@@H](C)CO2	/	/	-5[16.7 µM]	3	-6	11
O=C(Nc1ccc(F)cc1)N1CC(=O)N2[C@@H](CO)[C@@H](c3ccc(-c4ccccc4)cc3)[C@@H]2C1	2	/	/	-11	/	2
CC=Cc1ccc2n(c1=O)C[C@H]1[C@H](CO)[C@@H](C(=O)NCC(F)(F)F)[C@@H]2N1C(=O)C1CCCC1 (mixture of isomers)	/	/	/	19	/	/
COc1ccc(S(=O)(=O)Nc2ccc3c(c2)C(=O)N([C@@H](C)CO)C[C@H](C)[C@H](CN(C)C(=O)Nc2ccccc2)OCCCC[C@@H](C)O3)cc1	-7	-14[16.7 µM]	120*[16.7 µM]	-37	/	5
CCCNC(=O)N1CC2(C1)[C@@H](c1ccccc1)[C@H](CO)N2Cc1ccc(F)cc1	-13	/	/	-2	/	6
OCCCNc1cc(-c2ccnc(Nc3cccc(Cl)c3)n2)ccn1	98*	52	/	-8	-82	-14
O=C(NCc1nc2ccccc2[nH]1)C1=C[C@@H](c2ccc(Br)cc2)C[C@@H](OCCCCO)O1	9	-27	0	-19	-12	15
C/C=C(\C)C(=O)OC1CC(C)(C)C[C@H]2C3=CC[C@@H]4[C@@]5(C)CCC(O[C@@H]6O[C@@H](C(=O)O)[C@@H](O)C(O[C@@H]7OC[C@H](O)[C@@H](O)[C@@H]7O[C@@H]7OC(CO)C(O)[C@@H](O)[C@@H]7O)C6O[C@@H]6OC(CO)C(O)C(O)C6O)[C@@](C)(CO)[C@@H]5CC[C@]4(C)[C@]3(C)CC(O)[C@@]12CO (some centres not stated)	75*	-23	-18	/	-10	24
CSc1nc(Cl)cc(Nc2ccccc2N)n1	18	79*	0	15	8	12
CCc1ccc(S(=O)(=O)/N=C2\C=C(Nc3ccc(C(=O)O)cc3)C(=O)c3ccccc32)cc1	93*	73*	-1	-23	-279	19
Cn1c2c(c(=O)n(C)c1=O)C(CC(=O)Nc1ccccc1)C(=O)N2 (configuration not stated)	16	-21	-2	/	133*	/
O=P(NC1CCCCC1)(c1ccccc1)c1ccccc1	-2	-7	1	16	3	-2
C[C@@H]1CN([C@H](C)CO)C(=O)c2cc(/C=C/c3ccccc3)cnc2O[C@H]1CN(C)Cc1ccncc1	/	12[16.7 µM]	3[16.7 µM]	-8	15	-11
C=CCOc1c(Br)cc(CNn2nnnc2N)cc1OC	/	/	-7	/	111*	/
COc1ccc(CNC(=O)C[C@H]2CC[C@@H](NC(=O)c3ccc4c(c3)OCO4)[C@H](CO)O2)cc1	-5	8[16.7 µM]	/	-3	8	10
COc1ccc(NC(=O)N(C)C[C@@H]2Oc3ccc(NC(=O)Nc4ccc5c(c4)OCO5)cc3CC(=O)N([C@@H](C)CO)C[C@H]2C)cc1	-24	18[16.7 µM]	-2[16.7 µM]	-3	7	-7
C[C@]1(C(=O)NCCCNc2ncc(C(F)(F)F)cc2Cl)C=C[C@@H](Cc2ccccc2)N1C(=O)c1ccccc1	/	/	-5	/	4	/
O=C(C[C@@H]1CC[C@H]2[C@@H](COC[C@H](O)CN2S(=O)(=O)c2ccccc2)O1)N1CCOCC1	6	-14[16.7 µM]	-4[16.7 µM]	8	-2	2
COc1ccc(CN(C)C[C@H]2OCCCC[C@H](C)Oc3ccc(NC(=O)Nc4ccc(C(F)(F)F)cc4)cc3C(=O)N([C@@H](C)CO)C[C@H]2C)cc1	106*	8[16.7 µM]	-18[16.7 µM]	2	-63	67*
CN(C)CCNc1ncnc2c1sc1nc(-c3ccccc3)c3c(c12)CCCC3	64*	2	-35	193*	-20	45
CCCCCC[n+]1ccccc1/C=C/c1ccc(N(C)C)cc1	98*	42	-28	-34	-50	38
